For assay [1], the target named is Transcription factor E2F1 (Homo sapiens) (UniProt Q01094). In words: ATG_E2F_CIS: Attagene CIS-FACTORIAL HepG2 Assay for human E2F Transcription Factor 1 (AID 2282935). The settings on record: HepG2 Attagene cis-reporter, E2F reporter RNA transcripts; actives raise or lower the signal. An outline of the steps: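 First, HepG2 cells were transfected with reporter transcription units. Next, they were dosed for 24 h. Then RNA was isolated, converted to cDNA, PCR-amplified, FAM-labeled, HpaI-digested and analyzed by capillary electrophoresis.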
Chain of Transcription factor E2F1 (Homo sapiens) (Q01094 whole entry, looked up): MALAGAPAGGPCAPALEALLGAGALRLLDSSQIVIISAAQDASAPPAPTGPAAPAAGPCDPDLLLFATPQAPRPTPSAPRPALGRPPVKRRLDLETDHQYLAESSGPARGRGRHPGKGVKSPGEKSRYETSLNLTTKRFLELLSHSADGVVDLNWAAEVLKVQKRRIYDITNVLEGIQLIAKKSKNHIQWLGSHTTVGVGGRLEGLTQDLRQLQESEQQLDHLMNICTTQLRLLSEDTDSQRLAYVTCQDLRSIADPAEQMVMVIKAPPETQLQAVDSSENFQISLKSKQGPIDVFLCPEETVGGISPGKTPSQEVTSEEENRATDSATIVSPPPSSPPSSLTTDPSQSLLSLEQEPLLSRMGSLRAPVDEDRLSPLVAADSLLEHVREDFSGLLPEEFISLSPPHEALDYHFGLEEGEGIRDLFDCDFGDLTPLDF

Assay [2] in a line: ATG_E_Box_CIS: Attagene CIS-FACTORIAL HepG2 Assay for human Enhancer Box (E-box) (AID 2282936). The settings on record: HepG2 E-box cis-reporter transcription, actives raise or lower the signal. An outline of the steps:
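Endogenous transcription factor activity was sensed in human HepG2 liver cells through transfected cis-promoter reporter units. After 24 h of dosing, total RNA was reverse-transcribed and reporter cDNA resolved by capillary electrophoresis.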

A short description of assay [3]: ATG_M_61_CIS: Attagene CIS-FACTORIAL HepG2 Assay for M61 Transcription Factor (Internal Marker) (AID 2282937). The note with it: HepG2 Attagene CIS-FACTORIAL M61 internal marker reporter; actives raise or lower the signal. An outline of the steps:
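Readout: fluorescent reporter mRNA fragments resolved by capillary electrophoresis after RT-PCR. Transiently transfected human HepG2 cells carried MRTU constructs reporting endogenous TF activity; 24 h chemical exposure; gain or loss of signal fitted relative to DMSO.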

A short description of assay [4]: ATG_EGR_CIS: Attagene CIS-FACTORIAL HepG2 Assay for human Early Growth Response 1 (EGR1) (AID 2282938). The settings on record: HepG2 Attagene CIS-FACTORIAL EGR reporter mRNA; actives raise or lower the signal. The gist of the method:
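Read-out: fluorescent reporter-mRNA fragments resolved by capillary electrophoresis after RT-PCR, 24 h post-dose in transiently transfected HepG2. Endogenous transcription-factor activity reported via cis-element-regulated reporter units; gain or loss fitted relative to DMSO.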

Assay [5] is described as follows: ATG_M_19_CIS: Attagene CIS-FACTORIAL HepG2 Assay for M19 Transcription Factor (Internal Marker) (AID 2282939). The settings on record: HepG2 Attagene CIS-FACTORIAL M19 internal marker reporter; actives raise or lower the signal. An outline of the steps: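 HepG2 cells transiently transfected with cis-regulated multiple reporter transcription units were dosed for 24 h; reporter mRNA was quantified by RT-PCR, 6-FAM primer-extension labelling, HpaI digestion and capillary electrophoresis, with bidirectional fitting against DMSO baseline.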

Assay [6] in a line: ATG_ERE_CIS: Attagene CIS-FACTORIAL HepG2 Assay for Estrogen Response Element (ERE) (AID 2282940). The settings on record: HepG2 ERE cis-reporter, Attagene RNA transcript; actives raise or lower the signal. The gist of the method: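 HepG2 cells transiently transfected with cis-promoter-driven multiplexed reporter transcription units report endogenous TF activity. After 24 h compound exposure, reporter mRNA is quantified by RT-PCR with capillary electrophoresis fluorescence; bidirectional fitting versus DMSO baseline.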

A short description of assay [7]: ATG_Ets_CIS: Attagene CIS-FACTORIAL HepG2 Assay for human Erythroblast Transformation Specific (ETS) (AID 2282941). The note with it: HepG2 ETS cis-reporter transcription, actives raise or lower the signal. An outline of the steps: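 Cis-regulated reporter mRNA induction in HepG2 (transient transfection), 24 h exposure, RT-PCR plus capillary electrophoresis detection; DMSO serves as negative control and baseline.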

The target in assay [8] is Hepatocyte nuclear factor 3-beta (Homo sapiens) (UniProt Q9Y261). In words: ATG_FoxA2_CIS: Attagene CIS-FACTORIAL HepG2 Assay for human Forkhead box A2 (FOXA2) (AID 2282942). The settings on record: HepG2 cis-reporter transcription factor activity, 24 h; actives raise or lower the signal. An outline of the steps: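 Readout: fluorescent reporter transcripts resolved by capillary electrophoresis after RT-PCR. Transiently transfected HepG2, 24 h compound exposure, endogenous TF activity at cis promoter elements. Gain or loss of signal fitted relative to DMSO.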
Chain of Hepatocyte nuclear factor 3-beta (Homo sapiens) (Q9Y261 whole entry, looked up): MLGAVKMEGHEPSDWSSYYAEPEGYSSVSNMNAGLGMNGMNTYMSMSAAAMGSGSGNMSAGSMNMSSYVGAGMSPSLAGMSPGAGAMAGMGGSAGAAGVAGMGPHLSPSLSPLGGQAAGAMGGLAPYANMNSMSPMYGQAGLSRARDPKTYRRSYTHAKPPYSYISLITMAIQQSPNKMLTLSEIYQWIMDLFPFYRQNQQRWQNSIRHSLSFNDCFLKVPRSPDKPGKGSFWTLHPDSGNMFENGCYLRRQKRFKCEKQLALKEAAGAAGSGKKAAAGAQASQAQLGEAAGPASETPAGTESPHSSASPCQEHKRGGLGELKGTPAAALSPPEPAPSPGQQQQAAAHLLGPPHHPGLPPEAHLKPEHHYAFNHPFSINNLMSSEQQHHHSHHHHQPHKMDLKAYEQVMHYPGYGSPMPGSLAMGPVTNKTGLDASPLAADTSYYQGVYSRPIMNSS

The nature of assay [9]: ATG_FoxO_CIS: Attagene CIS-FACTORIAL HepG2 Assay for human Forkhead box O (FoxO) (AID 2282943). The settings on record: HepG2 Attagene cis-reporter, FoxO element, mRNA; actives raise or lower the signal. The gist of the method:
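Values reflect reporter mRNA induction or loss in HepG2 cells 24 h post-dosing, fitted bidirectionally with DMSO as negative control and baseline. Detection used RT-PCR and fluorescence capillary electrophoresis.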

The nature of assay [10]: ATG_GATA_CIS: Attagene CIS-FACTORIAL HepG2 Assay for human GATA Binding Protein (AID 2282944). The settings on record: HepG2 GATA cis-element reporter, Attagene multiplex mRNA; actives raise or lower the signal. An outline of the steps:
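HepG2 cells transiently transfected with multiplexed cis-element reporter units reflecting endogenous transcription factor activity; reporter mRNA measured after 24 h dosing by RT-PCR, 6-FAM labeling, HpaI digestion and capillary electrophoresis. Bidirectional fitting versus DMSO baseline.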

Assay [11] in a line: ATG_GLI_CIS: Attagene CIS-FACTORIAL HepG2 Assay for human Zinc Finger Protein GLI1 (AID 2282945). The settings on record: HepG2, Attagene cis-factorial reporter mRNA, GLI element; actives raise or lower the signal. An outline of the steps:
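HepG2 cells transiently transfected with cis-promoter multiplexed reporter units report endogenous transcription factor activity. After 24 h chemical exposure, reporter mRNA was quantified by RT-PCR, 6-FAM labelling, HpaI digestion and capillary electrophoresis, with bidirectional fitting against DMSO.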

Assay [12] concerns the target Bile acid receptor (Homo sapiens) (UniProt Q96RI1). The experiment in a line: ATG_IR1_CIS: Attagene CIS-FACTORIAL HepG2 Assay for human Nuclear Receptor Subfamily 1 Group H Member 4 (NR1H4), IR1 submotif (AID 2282946). The settings on record: IR1 reporter transcription, actives raise or lower the signal. The gist of the method: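 Readout: reporter transcript levels by RT-PCR with fluorescent capillary electrophoresis, from HepG2 cells transiently transfected with multiplexed cis-regulated reporters and dosed 24 h. Gain- or loss-of-signal fitted versus DMSO negative control.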

Assay [13] can be described thus: ATG_ISRE_CIS: Attagene CIS-FACTORIAL HepG2 Assay for human Interferon Regulatory Factor 1 (IRF1) binding to an Interferon-Stimulated Response Element (ISRE) (AID 2282948). The note with it: HepG2 ISRE cis-reporter (Attagene), mRNA transcription readout; actives raise or lower the signal. The gist of the method:
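Multiplexed mRNA reporter readout in human liver HepG2 cells: cis-element-driven reporters transfected, compound added for 24 h, transcripts amplified, fluorescently labelled and sized by capillary electrophoresis; curve fitting bidirectional against DMSO.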

Assay [14] can be described thus: ATG_M_32_CIS: Attagene CIS-FACTORIAL HepG2 Assay for M32 Transcription Factor (Internal Marker) (AID 2282949).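 Note: background control marker of the multiplexed CIS panel rather than a real target.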 The note with it: HepG2 Attagene cis-factorial M32 reporter, mRNA; actives raise or lower the signal. The gist of the method: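 HepG2 human liver cells transiently transfected with cis-promoter-driven multiple reporter transcription units, dosed 24 h. Reporter mRNA quantified by RT-PCR, FAM-labelled primer extension, HpaI digest and capillary electrophoresis; bidirectional fit versus DMSO baseline.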

Assay [15] can be described thus: ATG_M_06_CIS: Attagene CIS-FACTORIAL HepG2 Assay for M06 Transcription Factor (Internal Marker) (AID 2282950). The settings on record: HepG2 Attagene CIS-FACTORIAL M06 internal marker reporter; actives raise or lower the signal. An outline of the steps: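 HepG2 cells transiently transfected with cis-regulated multiple reporter transcription units were exposed to chemical for 24 h; reporter mRNA was quantified by RT-PCR, 6-FAM primer labelling, HpaI digestion and capillary electrophoresis, fitted bidirectionally against DMSO.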

Assay [16] has as its target Hypoxia-inducible factor 1-alpha (Homo sapiens) (UniProt Q16665). The experiment in a line: ATG_HIF1a_CIS: Attagene CIS-FACTORIAL HepG2 Assay for human Hypoxia Inducible Factor 1 (HIF1A) (AID 2282951). The note with it: HepG2 Attagene cis-factorial HIF1a reporter transcription; actives raise or lower the signal. An outline of the steps: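 RT-PCR/capillary electrophoresis fluorescence readout of reporter transcripts from endogenous-TF-driven cis elements in transfected HepG2 cells, 24 h exposure; activity fitted in both directions against DMSO controls.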

The target of assay [17] is Hepatocyte nuclear factor 6 (Homo sapiens) (UniProt Q9UBC0). In words: ATG_HNF6_CIS: Attagene CIS-FACTORIAL HepG2 Assay for human Hepatocyte Nuclear Factor 6 (HNF6) (AID 2282952). The settings on record: HepG2 Attagene cis-factorial HNF6 reporter transcription; actives raise or lower the signal. An outline of the steps:
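Using cis-element reporters in HepG2 liver cells, the assay tracks endogenous factor-driven transcription 24 h post-dosing. Signal comes from 6-FAM-labelled, HpaI-digested RT-PCR fragments, with gain or loss scored against DMSO.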

A short description of assay [18]: ATG_MRE_CIS: Attagene CIS-FACTORIAL HepG2 Assay for human Metal Responsive Element (MRE) (AID 2282954). The note with it: HepG2 MRE cis-reporter transcription, Attagene multiplex; actives raise or lower the signal. The gist of the method:
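Cells were transfected with cis-promoter reporter transcription units, then dosed for 24 h. RNA was reverse-transcribed, amplified, fluorescently labelled and resolved by capillary electrophoresis, and activity was fitted in both directions relative to DMSO.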

The target in assay [19] is Heat shock factor protein 1 (Homo sapiens) (UniProt Q00613). The experiment in a line: ATG_HSE_CIS: Attagene CIS-FACTORIAL HepG2 Assay for human Heat Shock Transcription Factor 1 (HSE) (AID 2282953). The note with it: HepG2 HSE cis-reporter, Attagene RNA transcription; actives raise or lower the signal. An outline of the steps: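 HepG2 cells transiently transfected with multiple reporter transcription units under cis-regulatory promoter control, measuring endogenous transcription factor activity. After 24 h chemical exposure, reporter mRNA quantified by RT-PCR, fluorescent labelling, HpaI digestion and capillary electrophoresis; bidirectional fit versus DMSO.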
Chain of Heat shock factor protein 1 (Homo sapiens) (Q00613 whole entry, looked up): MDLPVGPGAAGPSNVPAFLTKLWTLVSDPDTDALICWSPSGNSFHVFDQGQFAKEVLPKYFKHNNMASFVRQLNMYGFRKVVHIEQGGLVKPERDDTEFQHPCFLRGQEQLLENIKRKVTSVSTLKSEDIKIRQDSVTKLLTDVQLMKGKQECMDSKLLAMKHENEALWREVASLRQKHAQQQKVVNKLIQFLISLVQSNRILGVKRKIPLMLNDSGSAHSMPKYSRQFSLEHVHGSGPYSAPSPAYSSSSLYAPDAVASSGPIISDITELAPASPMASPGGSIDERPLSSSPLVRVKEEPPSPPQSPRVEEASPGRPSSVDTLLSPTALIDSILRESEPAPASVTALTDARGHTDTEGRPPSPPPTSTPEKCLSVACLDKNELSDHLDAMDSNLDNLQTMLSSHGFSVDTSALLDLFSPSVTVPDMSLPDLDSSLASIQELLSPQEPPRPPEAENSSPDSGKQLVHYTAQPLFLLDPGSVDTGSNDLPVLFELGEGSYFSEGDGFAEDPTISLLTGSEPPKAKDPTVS

Calls of active or inactive are those of the source. Rule for the calls: active = hit-call score of the fitted dose curve at least 0.9, where 1 is the maximum; inactive = score below 0.9.

Chain of Hypoxia-inducible factor 1-alpha (Homo sapiens) (Q16665 whole entry, looked up): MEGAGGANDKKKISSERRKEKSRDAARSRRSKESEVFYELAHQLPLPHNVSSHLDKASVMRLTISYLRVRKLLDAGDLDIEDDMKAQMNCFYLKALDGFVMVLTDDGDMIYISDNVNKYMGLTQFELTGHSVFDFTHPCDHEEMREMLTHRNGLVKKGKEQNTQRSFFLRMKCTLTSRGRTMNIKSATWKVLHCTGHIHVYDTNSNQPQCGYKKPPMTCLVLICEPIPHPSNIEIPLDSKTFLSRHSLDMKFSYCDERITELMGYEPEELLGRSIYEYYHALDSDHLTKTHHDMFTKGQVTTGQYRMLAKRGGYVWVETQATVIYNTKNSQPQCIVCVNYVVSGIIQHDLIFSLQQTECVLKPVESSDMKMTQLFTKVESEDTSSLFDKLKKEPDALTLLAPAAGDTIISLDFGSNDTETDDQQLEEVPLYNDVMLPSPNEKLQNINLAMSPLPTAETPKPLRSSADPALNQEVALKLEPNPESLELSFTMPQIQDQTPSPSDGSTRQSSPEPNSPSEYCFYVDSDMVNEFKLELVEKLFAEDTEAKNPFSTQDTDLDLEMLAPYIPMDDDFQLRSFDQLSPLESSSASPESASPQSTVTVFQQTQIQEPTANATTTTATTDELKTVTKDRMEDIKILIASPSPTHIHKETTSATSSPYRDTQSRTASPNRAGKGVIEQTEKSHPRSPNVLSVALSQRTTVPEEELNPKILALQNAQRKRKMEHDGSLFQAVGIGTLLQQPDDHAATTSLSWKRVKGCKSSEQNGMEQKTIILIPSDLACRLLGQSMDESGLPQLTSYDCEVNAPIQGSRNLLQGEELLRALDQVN
Chain of Hepatocyte nuclear factor 6 (Homo sapiens) (Q9UBC0 whole entry, looked up, the tested form may be a part): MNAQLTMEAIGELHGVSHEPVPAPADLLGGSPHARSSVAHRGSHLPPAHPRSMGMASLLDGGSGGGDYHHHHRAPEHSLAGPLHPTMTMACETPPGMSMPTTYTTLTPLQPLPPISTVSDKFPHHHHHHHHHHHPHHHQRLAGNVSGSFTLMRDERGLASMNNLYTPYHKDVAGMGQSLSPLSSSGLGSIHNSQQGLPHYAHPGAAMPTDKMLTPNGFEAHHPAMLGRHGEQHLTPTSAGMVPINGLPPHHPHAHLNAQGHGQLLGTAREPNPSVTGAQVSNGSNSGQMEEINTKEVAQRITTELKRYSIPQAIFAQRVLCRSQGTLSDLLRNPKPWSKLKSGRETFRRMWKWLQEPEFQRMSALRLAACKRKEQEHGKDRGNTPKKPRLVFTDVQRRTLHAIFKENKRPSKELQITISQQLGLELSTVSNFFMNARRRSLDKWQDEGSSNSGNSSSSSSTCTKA
Chain of Bile acid receptor (Homo sapiens) (Q96RI1 whole entry, looked up): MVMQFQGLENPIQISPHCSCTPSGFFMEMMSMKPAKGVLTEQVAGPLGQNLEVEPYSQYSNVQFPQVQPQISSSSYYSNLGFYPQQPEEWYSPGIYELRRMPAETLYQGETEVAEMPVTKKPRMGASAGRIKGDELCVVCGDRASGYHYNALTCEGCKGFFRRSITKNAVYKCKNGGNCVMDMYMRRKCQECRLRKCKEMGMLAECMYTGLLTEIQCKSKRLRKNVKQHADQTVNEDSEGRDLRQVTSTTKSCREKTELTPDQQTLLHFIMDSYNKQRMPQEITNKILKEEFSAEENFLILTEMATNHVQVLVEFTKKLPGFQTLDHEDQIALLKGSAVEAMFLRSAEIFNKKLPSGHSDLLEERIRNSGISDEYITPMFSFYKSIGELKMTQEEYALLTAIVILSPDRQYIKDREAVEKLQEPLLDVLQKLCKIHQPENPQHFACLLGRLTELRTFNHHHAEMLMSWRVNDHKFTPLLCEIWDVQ

For the molecule `CN=C=S`, the call in assay [1], in assay [2], in [3], in [4], in [5] and in assay [6] was inactive. The molecule was classed as inactive in assay [7], in assay [8], in assay [9], in assay [10], in assay [11] and in assay [12]. The molecule was classed as inactive in assay [13], in assay [14], in [15], in [16] and in [17].

Consider `O=C1C2CC=CCC2C(=O)N1SC(Cl)(Cl)Cl` (stereo not drawn), for which the outcome in assay [1], in assay [2], in assay [3], in assay [4], in assay [5] and in assay [6] was inactive. Also, the result in assay [7], in [8], in [9], in assay [10], in assay [11] and in [13] was inactive. For the same molecule, the molecule was classed as inactive in assay [14], in [15], in assay [16], in assay [17] and in [18].

Regarding `CC(C)=CC1C(C(=O)OCc2coc(Cc3ccccc3)c2)C1(C)C` (stereo not drawn), the molecule was classed as inactive in assay [1], in assay [2], in assay [3], in [4], in assay [5] and in assay [7]. The outcome in assay [8], in assay [9], in assay [10], in [11], in [12] and in [13] was inactive. For the same molecule, the molecule was classed as inactive in assay [14], in [15], in [16], in assay [17] and in assay [19]. In assay [6], the AC50 is 13.1 µM (active).

`CCOc1cc(C(C)(C)C)ccc1C1COC(c2c(F)cccc2F)=N1` (stereo not drawn): the molecule was classed as inactive in assay [1], in assay [2], in assay [3], in [4], in assay [5] and in assay [6]. Besides, the molecule was called inactive in [7], in assay [8], in assay [9], in assay [10], in [11] and in [12]. Also, the result in [13], in assay [14], in assay [15], in [16], in assay [17] and in assay [19] was inactive.

On to `N#CN=C1SCCN1Cc1ccc(Cl)nc1`, for which the result in assay [1], in [2], in assay [3], in [4], in [5] and in [6] was inactive. The molecule was classed as inactive in assay [7], in assay [8], in [9], in assay [10], in assay [11] and in [13]. Also, the outcome in assay [14], in assay [15], in assay [16], in [17], in assay [19] and in assay [18] was inactive.

Take `COC(=O)c1c(C(F)F)nc(C(F)(F)F)c(C2=NCCS2)c1CC(C)C`: the molecule was classed as inactive in [1], in assay [3], in assay [4], in assay [5], in assay [7] and in assay [8]. Also, the result in assay [9], in [11], in assay [13], in assay [14], in [15] and in assay [16] was inactive. In addition, in [17], the molecule was classed as inactive. Further, the AC50 was 9.92 µM (active) in assay [2], 13.8 µM (active) in [6], 88.5 µM (active) in assay [10] and 18.5 µM (active) in [18].

Consider `COc1cc(OC)nc(NC(=O)NS(=O)(=O)c2ncccc2OCC(F)(F)F)n1`, for which the result in assay [1], in [2], in [3], in [4], in [5] and in assay [6] was inactive. The molecule was classed as inactive in [7], in [8], in assay [9], in [10], in [11] and in assay [12]. In addition, the call in assay [13], in assay [14], in [15], in assay [16] and in [17] was inactive.

Turning to `OC(c1ccc(Cl)cc1)(c1ccc(Cl)cc1)C(Cl)(Cl)Cl`, the outcome in [1], in [2], in [4], in [5], in [6] and in [7] was inactive. Also, the outcome in assay [8], in assay [9], in [10], in assay [11], in assay [12] and in assay [13] was inactive. In addition, the molecule was called inactive in assay [14], in [15], in assay [16] and in assay [17].

The values are drawn from PubChem BioAssay (EPA / NIEHS).
